What all share (assay): NCI-60 one-dose screen, 48 h (100 = growth as untreated, 0 = no growth, -100 = all killed)
One experiment deals with HCT-15 colon. Conditions: 10 µM unless noted.
In another experiment the test system is HT29 colon. Conditions: 10 µM unless noted.
The next experiment concerns SNB-75 CNS. Conditions: 10 µM unless noted.
The next experiment relates to SNB-19 CNS. Conditions: 10 µM unless noted.
Another experiment relates to U251 CNS. Conditions: 10 µM unless noted.
In another experiment the test system is PC-3 prostate. The following applies: 10 µM unless noted.
A further experiment concerns SK-MEL-5 melanoma. Conditions: 10 µM unless noted.
A further experiment has as its system UACC-62 melanoma. Conditions: 10 µM unless noted.
A further experiment has as its system LOX IMVI melanoma. Conditions: 10 µM unless noted.
For another experiment, the system named is SK-MEL-2 melanoma. The following applies: 10 µM unless noted.
The test system of a further experiment is EKVX NSCLC. Conditions: 10 µM.
The test system of another experiment is SN12C renal. Conditions: 10 µM unless noted.
The next experiment has as its system UO-31 renal. The following applies: 10 µM unless noted.
A further experiment has as its system TK-10 renal. Conditions: 10 µM unless noted.
The next experiment deals with ACHN renal. Conditions: 10 µM unless noted.
A further experiment relates to CAKI-1 renal. The following applies: 10 µM unless noted.
A further experiment relates to A498 renal. The following applies: 10 µM unless noted.
The next experiment has as its system CCRF-CEM leukemia. Conditions: 10 µM.
The subject of a further experiment is MOLT-4 leukemia. Conditions: 10 µM unless noted.
Another experiment concerns SK-MEL-28 melanoma. The following applies: 10 µM unless noted.

This is part of a sample that, as a whole, favours compounds with a hit. Of some 83,000 tested, about 20% had one in any assay.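 In brief: 96-well plates, 48 h treatment, single concentration, percent growth endpoint.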 A number with no mark means an inactive call. Active and inactive are the calls of the source. Rule for the calls: active = growth percent below 10; inactive = the rest.

As for `CC(=O)NNC(=O)c1sc(NC(C)=O)nc1C`, the growth in the experiment with HCT-15 colon was 95.7%; with HT29 colon, 87.3%; with SNB-75 CNS, 99.2%; in the experiment on SNB-19 CNS, 92.4%; with U251 CNS it was 102%; in the experiment on PC-3 prostate it was 90.8%. Moreover, the growth was 103% with SK-MEL-5 melanoma; 91.9% with UACC-62 melanoma; 94.4% with LOX IMVI melanoma; 35.3% in the experiment with SK-MEL-2 melanoma; 115% in the experiment with EKVX NSCLC; 99.4% with SN12C renal. In addition, the growth in the experiment on UO-31 renal is 89.1%; with TK-10 renal it was 95.2%; with ACHN renal, 106%; in the experiment on CAKI-1 renal, 115%; in the experiment with A498 renal, 100%; in the experiment on CCRF-CEM leukemia it was 88.1%. For the same compound, the growth in the experiment with MOLT-4 leukemia was 94.1%.
In the case of `C[C@H]1C[C@@H](n2cnc3c(N)nccc32)[C@H](O)[C@@H]1O`, the growth with HCT-15 colon was 87.8%; in the experiment on HT29 colon, 89.2%; with SNB-75 CNS, 100%; with SNB-19 CNS it was 82%; in the experiment on U251 CNS it was 69.2%; in the experiment with PC-3 prostate, 110%. Also, the growth with SK-MEL-5 melanoma was 96.7%; in the experiment with UACC-62 melanoma it was 98.7%; in the experiment with LOX IMVI melanoma, 79.8%; in the experiment on SK-MEL-2 melanoma, 106%; in the experiment with EKVX NSCLC, 96.3%; in the experiment on SN12C renal it was 92.3%. Also, the growth with UO-31 renal was 167%; in the experiment on TK-10 renal it was 119%; in the experiment on ACHN renal, 101%; with CAKI-1 renal it was 116%; in the experiment with A498 renal, 120%; in the experiment on CCRF-CEM leukemia it was 23.6%. For the same compound, in the experiment with MOLT-4 leukemia, the growth was 65%.
On to `COc1ccc(OC)c(Cn2cc3c(c2-c2ccccc2)CCc2cnoc2-3)c1`, for which the growth in the experiment with HCT-15 colon was 45.5%; in the experiment on HT29 colon, 30.4%; in the experiment with SNB-75 CNS, 55.9%; in the experiment with SNB-19 CNS, 65.5%; with U251 CNS, 53.4%; in the experiment on PC-3 prostate it was 41.1%. The growth was 40.2% with SK-MEL-5 melanoma; 48.1% in the experiment with UACC-62 melanoma; 61.6% in the experiment on LOX IMVI melanoma; 74.2% with SK-MEL-2 melanoma; 58.5% in the experiment with EKVX NSCLC; 73% with SN12C renal. Moreover, the growth was 59% in the experiment on UO-31 renal; 65.3% in the experiment on ACHN renal; 28.9% with CAKI-1 renal; 53.8% in the experiment on A498 renal; 48.7% in the experiment on CCRF-CEM leukemia; 47% with MOLT-4 leukemia.
Consider `O=C(N/N=C\c1ccc(-c2ccc(Br)cc2)o1)c1cc2oc(-c3cccc(C(F)(F)F)c3)cc2[nH]1`, for which the growth with HCT-15 colon was 84.5%; in the experiment with HT29 colon, 110%; with SNB-75 CNS, 72.3%; with SNB-19 CNS, 97.9%; with U251 CNS it was 84.1%; with PC-3 prostate, 102%. Moreover, the growth with SK-MEL-5 melanoma was 102%; in the experiment on UACC-62 melanoma, 108%; with LOX IMVI melanoma, 86%; in the experiment with SK-MEL-28 melanoma, 81.5%; with EKVX NSCLC it was 142%; in the experiment with SN12C renal it was 107%. For the same compound, the growth in the experiment with UO-31 renal was 122%; in the experiment on TK-10 renal it was 127%; in the experiment with ACHN renal, 95%; in the experiment with A498 renal it was 87.6%; in the experiment on CCRF-CEM leukemia it was 0.0711% (active); with MOLT-4 leukemia it was 66.6%.
Consider `O=C1/C(=C/c2ccc(Cl)cc2)CCC/C1=C\c1ccc(Cl)cc1`, for which the growth was 80.9% in the experiment with HCT-15 colon; 6.8% (active) in the experiment with HT29 colon; 90.1% with SNB-75 CNS; 92.5% with SNB-19 CNS; 14.7% with U251 CNS; 90.8% with PC-3 prostate. In addition, the growth in the experiment with SK-MEL-5 melanoma is 84.6%; with UACC-62 melanoma, 80.5%; in the experiment on LOX IMVI melanoma it was -67.7% (active); with SK-MEL-2 melanoma it was 117%; in the experiment with EKVX NSCLC it was 89.2%; in the experiment on SN12C renal it was 92%. Besides, the growth with UO-31 renal is 74.1%; in the experiment on TK-10 renal it was 123%; in the experiment with ACHN renal it was 95%; in the experiment on CAKI-1 renal, 89.4%; with A498 renal, 105%; with CCRF-CEM leukemia, 78.1%. Moreover, the growth with MOLT-4 leukemia was 80.2%.
Turning to `N/C(=N\O)c1ccncc1`, the growth in the experiment with HCT-15 colon is 100%; in the experiment on HT29 colon, 101%; with SNB-75 CNS, 86.7%; in the experiment with SNB-19 CNS, 104%; in the experiment with U251 CNS, 106%; in the experiment on PC-3 prostate, 102%. Further, the growth was 113% in the experiment on SK-MEL-5 melanoma; 98.1% in the experiment with UACC-62 melanoma; 96.2% in the experiment on LOX IMVI melanoma; 100% in the experiment with SK-MEL-2 melanoma; 98.9% in the experiment with EKVX NSCLC; 106% with SN12C renal. In addition, the growth in the experiment on UO-31 renal was 88%; in the experiment on TK-10 renal, 95.8%; with ACHN renal, 103%; with CCRF-CEM leukemia, 106%; in the experiment with MOLT-4 leukemia, 114%.
Take `CC(C)CSc1nc(-c2ccc(F)cc2)c(C#N)c(N2CCCCC2)n1`: the growth was 92.2% in the experiment with HCT-15 colon; 87.6% in the experiment with HT29 colon; 100% with SNB-75 CNS; 104% in the experiment with SNB-19 CNS; 93% in the experiment on U251 CNS; 82% in the experiment with PC-3 prostate. For the same compound, the growth with SK-MEL-5 melanoma is 94.3%; in the experiment with UACC-62 melanoma it was 82.1%; in the experiment on LOX IMVI melanoma, 92.9%; with SK-MEL-2 melanoma it was 85.5%; in the experiment on EKVX NSCLC, 93.4%; in the experiment on SN12C renal, 105%. Moreover, the growth with UO-31 renal is 95.3%; in the experiment on TK-10 renal, 91.4%; in the experiment with ACHN renal it was 98.8%; in the experiment with CCRF-CEM leukemia, 94.4%; in the experiment on MOLT-4 leukemia it was 95.3%.
With `CCCCCCCCCC(C)NC(=O)CCl` (stereo not given), the growth was 89.6% in the experiment on HCT-15 colon; 114% in the experiment with HT29 colon; 69.8% in the experiment with SNB-75 CNS; 86.5% in the experiment on SNB-19 CNS; 82.1% in the experiment on U251 CNS; 94.5% in the experiment with PC-3 prostate. Besides, the growth is 97.5% in the experiment on SK-MEL-5 melanoma; 93.4% in the experiment on UACC-62 melanoma; 47.9% in the experiment with LOX IMVI melanoma; 95.3% in the experiment on SK-MEL-28 melanoma; 75.1% in the experiment with SN12C renal; 83.7% in the experiment on UO-31 renal. Also, the growth in the experiment with ACHN renal was 93%; in the experiment with A498 renal, 91.3%; in the experiment with MOLT-4 leukemia, 72.1%.
In the case of `CC(=O)c1nn(-c2ccc(C)cc2)cc1C(=O)c1cc2c(ccc3ccccc32)oc1=O`, the growth is 99.3% in the experiment with HCT-15 colon; 92.4% in the experiment on HT29 colon; 66.4% with SNB-75 CNS; 92.6% with SNB-19 CNS; 104% in the experiment on U251 CNS; 87.9% in the experiment on PC-3 prostate. Besides, the growth in the experiment with SK-MEL-5 melanoma is 95.6%; in the experiment with UACC-62 melanoma, 78.3%; in the experiment on LOX IMVI melanoma it was 90.5%; in the experiment with SK-MEL-2 melanoma, 99.7%; in the experiment on EKVX NSCLC it was 82.3%; in the experiment with SN12C renal, 94.3%. Moreover, the growth with UO-31 renal is 65.2%; with TK-10 renal it was 144%; in the experiment with ACHN renal, 88.1%; with A498 renal, 124%; in the experiment on CCRF-CEM leukemia, 98.4%; in the experiment with MOLT-4 leukemia, 102%.
